# Assay results reported in the supplement of paper PMC10849652.
# Targets with a hit are over-represented here; the source holds about 7,900 in all. About 0.6% of all pairs of compound and target were hits. Values without a mark were called inactive.
# How the values were obtained:
# Assay in all cases: log2 fold change, soluble protein after heating vs DMSO (PISA); higher = thermal stabilisation; K562 cells, 10 uM, 30 min; active = over 0.2 and 3.5 SD of the protein, either way, in both replicates (recomputed)
# [1] = target: ZW10 (UniProt O43264)
# ZW10, sequence (O43264 whole entry, looked up): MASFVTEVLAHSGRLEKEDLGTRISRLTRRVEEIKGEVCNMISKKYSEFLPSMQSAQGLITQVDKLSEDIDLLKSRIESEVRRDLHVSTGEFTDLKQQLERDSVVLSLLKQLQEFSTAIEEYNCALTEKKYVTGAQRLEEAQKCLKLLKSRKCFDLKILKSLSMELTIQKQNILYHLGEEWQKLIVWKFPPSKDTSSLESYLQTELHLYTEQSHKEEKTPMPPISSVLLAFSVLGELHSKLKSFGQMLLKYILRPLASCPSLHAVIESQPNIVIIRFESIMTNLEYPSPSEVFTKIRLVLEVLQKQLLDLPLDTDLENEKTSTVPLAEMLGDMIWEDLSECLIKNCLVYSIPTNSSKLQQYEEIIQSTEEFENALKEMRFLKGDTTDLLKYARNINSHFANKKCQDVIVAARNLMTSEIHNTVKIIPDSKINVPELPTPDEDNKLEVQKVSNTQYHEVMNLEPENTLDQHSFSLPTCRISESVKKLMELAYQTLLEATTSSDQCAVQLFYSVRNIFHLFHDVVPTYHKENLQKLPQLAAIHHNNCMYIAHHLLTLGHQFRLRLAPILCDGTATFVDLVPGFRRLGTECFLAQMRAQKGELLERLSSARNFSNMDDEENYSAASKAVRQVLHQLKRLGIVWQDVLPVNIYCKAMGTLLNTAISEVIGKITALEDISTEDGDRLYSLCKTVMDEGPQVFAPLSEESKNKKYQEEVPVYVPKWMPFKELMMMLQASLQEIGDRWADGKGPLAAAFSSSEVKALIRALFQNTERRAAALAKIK
# Procedure, shortened: (§1)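 K562 cells at 2×10^6 cells/mL were treated with 10 μM compound for 30 min. Aliquots were heated for 3 min across 48°C-58°C, pooled, and extracted in PBS with 0.5% NP-40 at 4°C; soluble protein was the supernatant after 21,000xg for 90 min. Soluble protein was quantified by TMTpro 16plex LC-MS/MS with channel sums equalised, and reported as log2 fold change in thermal stability against DMSO controls, with values from duplicates.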
# [2] = target: ZWILCH (UniProt Q9H900)
# ZWILCH, sequence (Q9H900 whole entry, looked up): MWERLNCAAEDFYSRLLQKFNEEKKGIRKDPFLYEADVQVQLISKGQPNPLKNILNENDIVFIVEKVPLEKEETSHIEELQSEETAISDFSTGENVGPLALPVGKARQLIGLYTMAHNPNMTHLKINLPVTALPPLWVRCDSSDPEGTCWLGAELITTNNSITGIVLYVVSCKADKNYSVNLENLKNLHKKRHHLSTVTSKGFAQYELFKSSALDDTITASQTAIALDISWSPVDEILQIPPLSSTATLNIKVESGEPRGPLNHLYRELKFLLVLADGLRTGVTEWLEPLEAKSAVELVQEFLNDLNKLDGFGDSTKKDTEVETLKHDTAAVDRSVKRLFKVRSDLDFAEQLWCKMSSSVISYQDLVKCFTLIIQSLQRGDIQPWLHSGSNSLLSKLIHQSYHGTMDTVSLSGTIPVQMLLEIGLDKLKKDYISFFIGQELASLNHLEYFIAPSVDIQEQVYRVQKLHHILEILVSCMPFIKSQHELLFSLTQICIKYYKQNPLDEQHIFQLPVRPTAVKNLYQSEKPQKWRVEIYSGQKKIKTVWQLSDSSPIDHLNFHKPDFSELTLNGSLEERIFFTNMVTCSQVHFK
# Procedure, shortened: as §1
# [3] = target: ZYG11B (UniProt Q9C0D3)
# ZYG11B, sequence (Q9C0D3 whole entry, looked up): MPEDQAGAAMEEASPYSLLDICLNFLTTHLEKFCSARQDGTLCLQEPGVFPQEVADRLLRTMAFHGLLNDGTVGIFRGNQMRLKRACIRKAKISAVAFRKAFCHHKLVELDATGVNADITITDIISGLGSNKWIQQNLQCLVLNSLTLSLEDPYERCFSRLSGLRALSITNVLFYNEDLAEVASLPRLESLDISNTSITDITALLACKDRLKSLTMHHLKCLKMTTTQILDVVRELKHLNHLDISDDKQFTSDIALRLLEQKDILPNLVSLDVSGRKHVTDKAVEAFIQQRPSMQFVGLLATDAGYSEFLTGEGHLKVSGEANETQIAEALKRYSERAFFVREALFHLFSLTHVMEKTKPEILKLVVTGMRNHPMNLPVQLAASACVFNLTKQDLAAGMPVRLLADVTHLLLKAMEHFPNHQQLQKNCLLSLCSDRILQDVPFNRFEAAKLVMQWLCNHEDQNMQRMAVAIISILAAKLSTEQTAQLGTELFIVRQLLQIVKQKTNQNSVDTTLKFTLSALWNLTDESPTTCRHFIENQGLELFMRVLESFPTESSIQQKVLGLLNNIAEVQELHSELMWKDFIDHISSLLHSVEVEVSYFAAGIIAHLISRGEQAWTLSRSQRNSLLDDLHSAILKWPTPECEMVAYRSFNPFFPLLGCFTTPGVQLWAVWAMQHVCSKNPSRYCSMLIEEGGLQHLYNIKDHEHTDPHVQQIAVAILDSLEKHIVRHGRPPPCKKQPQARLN
# Procedure, shortened: as §1
SMILES,log2 fold change [1],log2 fold change [2],log2 fold change [3]
CCCc1cc(C)[nH]c(=O)c1CNC(=O)c1cc(-c2ccnc(N3CCN(C)CC3)c2)cc2c1cnn2C(C)C,0.072,0.004,0.1
CN(C)CC(=O)Nc1ccc2[nH]c(=O)c3ccccc3c2c1,0.013,0.051,-0.003
NCC(=O)Nc1ccc(-n2nc(C(F)(F)F)cc2-c2ccc3c(ccc4ccccc43)c2)cc1,-0.007,-0.068,-0.045
O=C(Nc1cccc(Nc2ncc(Br)c(NCCc3cnc[nH]3)n2)c1)N1CCCC1,-0.018,0.029,-0.026
Nc1ccccc1NC(=O)c1ccc(CNC(=O)OCc2cccnc2)cc1 [entinostat],0.063,0.002,0.013
Cc1ccc(-n2nc(C(C)(C)C)cc2NC(=O)Nc2ccc(OCCN3CCOCC3)c3ccccc23)cc1 [doramapimod],0.048,-0.002,0.036
Fc1ccc(Cl)cc1-c1nc(Nc2ccncc2)c2nccnc2n1,-0.04,-0.013,0.013
Cc1nc(Nc2ncc(C(=O)Nc3c(C)cccc3Cl)s2)cc(N2CCN(CCO)CC2)n1 [dasatinib],-0.124,-0.05,-0.017
O=C1NC(=NCc2cccs2)S/C1=C\c1ccc2ncccc2c1,-0.021,0.023,-0.007
COC(=O)[C@H](CCSC)NC(=O)c1ccc(NC[C@@H](N)CS)cc1-c1ccccc1,-0.079,-0.077,0.013
COc1ccc(Cn2ccc3ccc(C(=O)NO)cc32)cc1,-0.004,0.019,0.052
CNC(=O)c1ccc(Nc2ncc(C(F)(F)F)c(NCc3nccnc3N(C)S(C)(=O)=O)n2)cc1 [defactinib],-0.083,-0.007,-0.058
CC(C)(O)CC(=O)NCCn1ccc2ncnc(Nc3ccc(Oc4cccc(C(F)(F)F)c4)c(Cl)c3)c21,-0.027,0.012,-0.017
O=C1NC(=O)C(c2cnc3ccccn23)=C1c1cn2c3c(cc(F)cc13)CN(C(=O)N1CCCCC1)CC2,0.054,0.051,0.019
CS(=O)(=O)N1CCN(Cc2cc3nc(-c4cccc5[nH]ncc45)nc(N4CCOCC4)c3s2)CC1 [pictilisib],0.005,-0.026,0.104
c1cn2cc(-c3ccc4cn[nH]c4c3)nc(Nc3ccc(N4CCOCC4)cc3)c2n1 [entospletinib],0.063,0.022,0.068
CC[C@H](C)n1cc(C)c2c(C(=O)NCc3c(C)cc(C)[nH]c3=O)cc(-c3ccc(N4CCNCC4)nc3)cc21,0.077,0.048,0.101
O=C(CCCCCCC(=O)Nc1ccccc1)NO [vorinostat],0.085,0.056,0.053
COc1cc(Nc2ncc3c(n2)-c2ccc(Cl)cc2C(c2c(F)cccc2OC)=NC3)ccc1C(=O)O [alisertib],0.031,-0.024,-0.155
CC[C@@H]1C(=O)N(C)c2cnc(Nc3ccc(C(=O)N[C@H]4CC[C@H](N5CCN(CC6CC6)CC5)CC4)cc3OC)nc2N1C(C)C [volasertib],-0.399 (active),-0.266 (active),0.002
CN1CCN(CCOc2cc(OC3CCOCC3)c3c(Nc4c(Cl)ccc5c4OCO5)ncnc3c2)CC1 [saracatinib],-0.031,-0.012,-0.051
Oc1cc(-c2nc(-c3ccccc3)[nH]c2-c2ccncc2)ccc1Cl,-0.034,-0.002,0.015
NC(=O)c1cnc(N[C@@H]2CCCC[C@@H]2N)nc1Nc1cccc(-n2nccn2)c1,-0.027,-0.085,0.022
